Consider 22 compounds from PubChem BioAssay (EPA / NIEHS).

A short description of test [1]: CCTE_Deisenroth_DEVTOX-GLR_legacy_CellCount: (Legacy) Viability Assessment in CCTE's DevTox GLR-Endo Assay, Deisenroth Lab (AID 2284331; active = hit-call score of the fitted dose curve at least 0.9, where 1 is the maximum; inactive = score below 0.9). The following applies: actives raise or lower the signal. In short, it runs like this: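 RUES2-GLR human pluripotent cells were seeded 24 h, then differentiated 48 h with two compound doses at 24 h intervals (10-point, 1 nM - 200 uM). Fixed nuclei were imaged and counted; bidirectional fitting versus 0.2% DMSO.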

Test [2] relates to SRY-box transcription factor 17 (SOX17) Protein Expression, Deisenroth Lab, SOX17 (gene 64321). Kind of test: CCTE_Deisenroth_DEVTOX-GLR_legacy_Sox17: (Legacy) CCTE's DevTox GLR-Endo Assay Evaluation of SRY-box transcription factor 17 (SOX17) Protein Expression, Deisenroth Lab (AID 2284341; active = hit-call score of the fitted dose curve at least 0.9, where 1 is the maximum; inactive = score below 0.9). The following applies: actives raise or lower the signal. Put shortly:
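Percent SOX17-positive cells, scored by high-content imaging as mean intensity exceeding pluripotent-control median by 5x BMAD, divided by cell count. Human RUES2-GLR endoderm differentiation, 48 h, two exposures 24 h apart, 1 nM–200 uM; DMSO-referenced bidirectional fitting.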

The test system of test [3] is SRY-box transcription factor 2 (SOX2) Protein Expression, Deisenroth Lab, SOX2 (gene 6657). In words: CCTE_Deisenroth_DEVTOX-GLR_legacy_Sox2: (Legacy) CCTE's DevTox GLR-Endo Assay Evaluation of SRY-box transcription factor 2 (SOX2) Protein Expression, Deisenroth Lab (AID 2284346; active = hit-call score of the fitted dose curve at least 0.9, where 1 is the maximum; inactive = score below 0.9). Put shortly: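 Read-out: fraction of Sox2+ cells by high-content fluorescence imaging of fixed RUES2-GLR cells after 48 h differentiation with two 24 h-spaced exposures. Positivity cutoff 5x BMAD above endoderm control median; 0.2% DMSO median subtracted.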

In test [4] the test system is SRY-box transcription factor 17 (SOX17) Protein Expression, Deisenroth Lab, SOX17 (gene 64321). Kind of test: CCTE_Deisenroth_DEVTOX-GLR_Endo_SOX17: CCTE's DevTox GLR-Endo Assay Evaluation of SRY-box transcription factor 17 (SOX17) Protein Expression, Deisenroth Lab (AID 2284413; active = hit-call score of the fitted dose curve at least 0.9, where 1 is the maximum; inactive = score below 0.9). In short, it runs like this: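 Human RUES2-GLR cells carrying an inducible fluorescent reporter are differentiated in defined media for 48 h and dosed twice, 24 h apart. After fixation and nuclear staining, imaging yields SOX17+ cell percentage relative to 0.2% DMSO-treated differentiated cells.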

Test [5] deals with Brachyury (BRA) Protein Expression, TBXT (gene 6862). Kind of test: CCTE_Deisenroth_DEVTOX-GLR_Endo_BRA: CCTE's DevTox GLR-Endo Assay Evaluation of Brachyury (BRA) Protein Expression, Deisenroth Lab (AID 2284417; active = hit-call score of the fitted dose curve at least 0.9, where 1 is the maximum; inactive = score below 0.9). Put shortly: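 Endpoint is the fraction of BRA reporter-positive cells over total nuclei, corrected by subtracting the 0.2% DMSO value. Chemicals (1 nM - 200 uM, 10 points) were dosed twice during 48 h differentiation of RUES2-GLR cells, read by imaging.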

A short description of test [6]: CCTE_Deisenroth_DEVTOX-GLR_Endo_CellCount: Viability Assessment in CCTE's DevTox GLR-Endo Assay, Deisenroth Lab (AID 2284420; active = hit-call score of the fitted dose curve at least 0.9, where 1 is the maximum; inactive = score below 0.9). In short, it runs like this:
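Human pluripotent RUES2-GLR line; 24 h pre-seed; 48 h endoderm-directed differentiation; 2 doses, q24h; 10 conc., 1 nM - 200 uM; fix + nuclear dye; 5 fields/well imaged; readout = nuclei count, % change vs 0.2% DMSO; n=4.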

Test [7] deals with SRY-box transcription factor 17 (SOX17) Protein Expression, Deisenroth Lab, SOX17 (gene 64321). In words: CCTE_Deisenroth_DEVTOX-GLR_Pluri_SOX17: CCTE's DevTox GLR-Pluri Assay Evaluation of SRY-box transcription factor 17 (SOX17) Protein Expression, Deisenroth Lab (AID 2284427). Put shortly:
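Human RUES2-GLR pluripotent line; 24 h seeding, 48 h defined-media differentiation, 2 doses q24h, 10 conc 1 nM - 200 uM. Fix, nuclear stain, image 5 fields/well. Endpoint = %SOX17+ minus 0.2% DMSO; n=4.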

Test [8] is described as follows: CCTE_Deisenroth_DEVTOX-GLR_Pluri_CellCount: Viability Assessment in CCTE's DevTox GLR-Pluri Assay Evaluation of Total Cell Counts, Deisenroth Lab (AID 2284430; active = hit-call score of the fitted dose curve at least 0.9, where 1 is the maximum; inactive = score below 0.9). Put shortly: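 Cytotoxicity readout: fluorescent nuclei counts by high-content imaging, expressed as percent change relative to 0.2% DMSO. Human RUES2-GLR pluripotent line differentiated 48 h, dosed twice at 24-h intervals across 1 nM - 200 uM (10 points).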

Test [9] deals with Thyroid hormone receptor alpha (Rattus norvegicus) + Thyroid hormone receptor beta (Rattus norvegicus) (UniProt P18113+P63059). In words: TOX21_TR_LUC_GH3_Agonist_Followup: Tox21 GH3 Thyroid Hormone Receptor Agonism Luciferase Follow-Up Assay (AID 2283939). Put shortly:
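Agonist-mode confirmatory run: 15 concentrations (5 nM to 92 uM final) on GH3 rat pituitary cells, 24 h at 37C/5% CO2, T3 as positive control. Luminescence read with ONE-Glo after 30 min.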

Test [10] deals with THRA (gene 7067) (UniProt P10827). Kind of test: TOX21_TRA_COA_Agonist_Followup_ratio: Tox21 Thyroid Hormone Receptor alpha Agonism through Coactivator Recruitment Follow-Up Assay, Ratio (AID 2283948; active = hit-call score of the fitted dose curve at least 0.9, where 1 is the maximum; inactive = score below 0.9). In short, it runs like this:
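Follow-up specificity assay in which TRα ligand-binding domain, expressed as a GST fusion, recruits a fluorescein-labelled SRC-2 peptide. Energy transfer from a terbium anti-GST antibody gives the acceptor/donor ratio, fitted upward relative to DMSO.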

The next test concerns the target THRB (gene 7068) (UniProt P10828). Kind of test: TOX21_TRB_COA_Agonist_Followup_ratio: Tox21 Thyroid Hormone Receptor beta Agonism through Coactivator Recruitment Follow-Up Assay, Ratio (AID 2283963; active = hit-call score of the fitted dose curve at least 0.9, where 1 is the maximum; inactive = score below 0.9). In short, it runs like this: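 Signal is the 520/495 nm emission ratio (excitation 340 nm), scaled between DMSO-only wells as 0% and T3 wells as 100%. It reflects fluorescein-labeled SRC-2 peptide recruitment to GST-TRβ ligand-binding domain detected via terbium anti-GST antibody.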

Test [11] has as its target Retinoic acid receptor RXR-alpha (Homo sapiens) (UniProt P19793). In words: TOX21_TR_RXR_BLA_Agonist_Followup_ratio: Tox21 Thyroid Hormone Receptor beta Retinoid X Receptor alpha (RXRa) Agonism Beta-lactamase (BLA) Follow-Up Assay, Ratio (AID 2283968). In short, it runs like this: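 Cells were first allowed to attach for 5 h, after which compounds in DMSO were pinned at 11 concentrations and incubated 16 h at 37C. LiveBLAzer CCF4-AM substrate was then added for 2 h at room temperature before reading 460 and 530 nm fluorescence.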

A short description of test [12]: TOX21_TR_RXR_BLA_Agonist_Followup_viability: Viability Assessment in the Tox21 Thyroid Hormone Receptor beta Retinoid X Receptor alpha (RXRa) Agonism Beta-lactamase (BLA) Follow-Up Assay (AID 2283970). In short, it runs like this: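 Viability counter-screen run alongside the RXRa bla follow-up: HEK293T reporter cells were treated for 16h at 37C in stripped-serum medium, then ATP was quantified by luciferase-coupled CellTiter-Glo. Decreased signal relative to DMSO marked cytotoxicity.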

The next test concerns the target PGR (gene 5241) (UniProt P06401). Kind of test: TOX21_PR_LUC_Followup_Agonist: Tox21 HEK293 Progesterone Receptor (PR) Agonism Luciferase Follow-Up Assay (AID 2283937; active = hit-call score of the fitted dose curve at least 0.9, where 1 is the maximum; inactive = score below 0.9). Put shortly:
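Seed HEK293-PR-A-luc cells, wait 5 h, add compounds in DMSO, incubate 16 h at 37C, add ONE-Glo, read luminescence after 30 min. Activity is increase over DMSO controls; run with a viability counter-screen.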

A short description of test [13]: TOX21_PR_LUC_Followup_Agonist_viability: Viability Assessment in the Tox21 HEK293 Progesterone Receptor (PR) Agonism Luciferase Follow-Up Assay (AID 2283941).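 Also: loss of signal means cytotoxicity so actives lower viability.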 In short, it runs like this: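 Multiplexed viability endpoint of the PR agonist luciferase follow-up: HEK293-PR-A-luc cells treated 16 h at 37C, with viability scored as decrease in CellTiter-Glo ATP signal.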

The target of test [14] is THRA (gene 7067) (UniProt P10827). In words: TOX21_TRA_COA_Antagonist_Followup_ratio: Tox21 Thyroid Hormone Receptor alpha Antagonism through Coactivator Recruitment Follow-Up Assay, Ratio (AID 2283953). In short, it runs like this: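 GST-TRα LBD 2.5 nM, BSA 0.10%, + cpd; then FITC-SRC-2 peptide 200 nM + Tb-anti-GST Ab 2 nM. TR-FRET ratio 520/495 nm. Norm: DMSO = 0%, T3 = 100%.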

Test [15] is described as follows: CCTE_Harrill_HTTr_CellCount_MCF7: CCTE's Cell Proliferation Assessment for the High-Throughput Transcriptomics (HTTr) Platform, Harrill Lab (AID 2284012).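 Also: cells exposed to compound for six hours; intended direction is loss of nuclei count meaning fewer cells.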 Put shortly: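 Cell count served as viability reporter: loss of Hoechst-stained nuclei, counted by high content imaging, marks decreased growth or survival. Exposure was 6 h in MCF-7 cells across eight concentrations, with DMSO as baseline.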

Results filed as inconclusive are left out. Activity calls are given as the source filed them. The calls were made as follows, unless noted: active = hit-call score of the fitted dose curve at least 0.9, where 1 is the maximum; inconclusive = response in the unintended direction; inactive = score below 0.9.

Sequence of THRA (gene 7067) (P10827 whole entry, looked up, the tested form may be a part): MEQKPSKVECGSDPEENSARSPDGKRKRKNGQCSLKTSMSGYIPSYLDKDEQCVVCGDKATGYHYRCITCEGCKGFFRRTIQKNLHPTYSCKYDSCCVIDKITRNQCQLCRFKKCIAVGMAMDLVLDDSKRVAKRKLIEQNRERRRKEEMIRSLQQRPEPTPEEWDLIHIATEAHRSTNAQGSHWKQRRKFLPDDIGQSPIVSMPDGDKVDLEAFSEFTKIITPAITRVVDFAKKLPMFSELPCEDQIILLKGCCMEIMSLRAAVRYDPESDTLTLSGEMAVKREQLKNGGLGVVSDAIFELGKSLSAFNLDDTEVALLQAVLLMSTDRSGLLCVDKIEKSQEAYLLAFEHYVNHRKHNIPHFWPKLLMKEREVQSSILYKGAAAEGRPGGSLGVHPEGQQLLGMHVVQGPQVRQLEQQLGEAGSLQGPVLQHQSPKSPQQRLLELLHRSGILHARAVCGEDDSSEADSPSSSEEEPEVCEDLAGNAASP
Sequence of PGR (gene 5241) (P06401 whole entry, looked up): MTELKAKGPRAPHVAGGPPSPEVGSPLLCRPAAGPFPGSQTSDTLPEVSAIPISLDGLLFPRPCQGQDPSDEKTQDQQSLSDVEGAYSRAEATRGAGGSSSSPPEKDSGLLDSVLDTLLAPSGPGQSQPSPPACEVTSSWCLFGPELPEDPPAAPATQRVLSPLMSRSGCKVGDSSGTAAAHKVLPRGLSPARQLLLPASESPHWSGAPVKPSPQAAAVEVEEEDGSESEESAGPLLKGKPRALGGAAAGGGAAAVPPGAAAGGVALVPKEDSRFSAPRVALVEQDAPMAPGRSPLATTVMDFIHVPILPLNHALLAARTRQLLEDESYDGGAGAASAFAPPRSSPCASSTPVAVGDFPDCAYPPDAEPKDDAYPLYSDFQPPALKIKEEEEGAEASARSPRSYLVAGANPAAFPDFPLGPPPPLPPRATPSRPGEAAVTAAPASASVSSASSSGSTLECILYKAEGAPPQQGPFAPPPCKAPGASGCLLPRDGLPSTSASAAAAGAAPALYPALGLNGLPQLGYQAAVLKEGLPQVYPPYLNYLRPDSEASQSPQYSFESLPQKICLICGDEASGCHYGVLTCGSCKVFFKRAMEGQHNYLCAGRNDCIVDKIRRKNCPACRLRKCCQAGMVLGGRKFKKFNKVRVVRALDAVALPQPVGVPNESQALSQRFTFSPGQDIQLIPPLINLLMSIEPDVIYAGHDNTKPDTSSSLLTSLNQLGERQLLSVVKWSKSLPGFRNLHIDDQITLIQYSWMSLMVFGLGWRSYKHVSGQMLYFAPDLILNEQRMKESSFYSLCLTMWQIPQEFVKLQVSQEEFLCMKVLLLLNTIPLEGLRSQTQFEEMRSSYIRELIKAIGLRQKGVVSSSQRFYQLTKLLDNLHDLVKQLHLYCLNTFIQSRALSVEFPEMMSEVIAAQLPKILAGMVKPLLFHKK
Sequence of Thyroid hormone receptor alpha (Rattus norvegicus) + Thyroid hormone receptor beta (Rattus norvegicus) (P63059 whole entry, looked up): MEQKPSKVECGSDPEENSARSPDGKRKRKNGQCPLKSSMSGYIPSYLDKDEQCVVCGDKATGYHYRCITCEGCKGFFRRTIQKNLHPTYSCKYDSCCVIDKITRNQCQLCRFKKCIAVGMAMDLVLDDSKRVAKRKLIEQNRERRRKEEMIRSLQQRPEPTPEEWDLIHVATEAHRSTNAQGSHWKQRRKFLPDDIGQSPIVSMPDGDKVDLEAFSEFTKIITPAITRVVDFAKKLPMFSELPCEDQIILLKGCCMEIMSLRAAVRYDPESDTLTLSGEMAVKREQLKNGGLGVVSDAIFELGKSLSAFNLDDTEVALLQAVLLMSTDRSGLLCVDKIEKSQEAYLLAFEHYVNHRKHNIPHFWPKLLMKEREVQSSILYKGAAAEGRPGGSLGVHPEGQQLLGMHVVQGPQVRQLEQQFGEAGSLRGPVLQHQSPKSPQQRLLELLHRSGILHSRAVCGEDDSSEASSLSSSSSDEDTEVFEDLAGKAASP
Sequence of Thyroid hormone receptor alpha (Rattus norvegicus) + Thyroid hormone receptor beta (Rattus norvegicus) (P18113 whole entry, looked up): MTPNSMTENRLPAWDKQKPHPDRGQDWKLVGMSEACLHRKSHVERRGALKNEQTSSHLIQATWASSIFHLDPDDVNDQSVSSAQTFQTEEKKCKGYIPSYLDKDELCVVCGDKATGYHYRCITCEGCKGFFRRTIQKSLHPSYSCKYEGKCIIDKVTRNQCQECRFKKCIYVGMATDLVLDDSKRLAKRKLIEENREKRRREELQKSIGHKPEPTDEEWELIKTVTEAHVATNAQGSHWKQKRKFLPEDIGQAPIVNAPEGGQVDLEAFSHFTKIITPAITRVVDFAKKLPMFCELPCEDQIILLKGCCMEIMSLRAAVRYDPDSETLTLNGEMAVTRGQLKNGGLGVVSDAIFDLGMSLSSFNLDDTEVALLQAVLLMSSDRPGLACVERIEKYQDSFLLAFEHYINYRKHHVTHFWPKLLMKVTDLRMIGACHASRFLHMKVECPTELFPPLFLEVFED
Sequence of THRB (gene 7068) (P10828 whole entry, looked up, the tested form may be a part): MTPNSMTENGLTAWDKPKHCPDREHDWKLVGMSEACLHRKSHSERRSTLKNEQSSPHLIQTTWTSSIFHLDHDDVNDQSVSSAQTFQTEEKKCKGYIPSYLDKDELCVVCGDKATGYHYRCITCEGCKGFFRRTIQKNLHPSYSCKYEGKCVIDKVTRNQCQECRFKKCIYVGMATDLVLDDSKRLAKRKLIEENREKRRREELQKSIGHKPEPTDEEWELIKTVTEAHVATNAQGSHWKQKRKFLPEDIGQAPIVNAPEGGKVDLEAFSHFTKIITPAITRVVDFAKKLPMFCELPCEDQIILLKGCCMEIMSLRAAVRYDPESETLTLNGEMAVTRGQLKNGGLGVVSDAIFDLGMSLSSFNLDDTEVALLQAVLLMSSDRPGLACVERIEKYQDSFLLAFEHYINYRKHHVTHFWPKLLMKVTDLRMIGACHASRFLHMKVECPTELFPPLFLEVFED
Sequence of Retinoic acid receptor RXR-alpha (Homo sapiens) (P19793 whole entry, looked up): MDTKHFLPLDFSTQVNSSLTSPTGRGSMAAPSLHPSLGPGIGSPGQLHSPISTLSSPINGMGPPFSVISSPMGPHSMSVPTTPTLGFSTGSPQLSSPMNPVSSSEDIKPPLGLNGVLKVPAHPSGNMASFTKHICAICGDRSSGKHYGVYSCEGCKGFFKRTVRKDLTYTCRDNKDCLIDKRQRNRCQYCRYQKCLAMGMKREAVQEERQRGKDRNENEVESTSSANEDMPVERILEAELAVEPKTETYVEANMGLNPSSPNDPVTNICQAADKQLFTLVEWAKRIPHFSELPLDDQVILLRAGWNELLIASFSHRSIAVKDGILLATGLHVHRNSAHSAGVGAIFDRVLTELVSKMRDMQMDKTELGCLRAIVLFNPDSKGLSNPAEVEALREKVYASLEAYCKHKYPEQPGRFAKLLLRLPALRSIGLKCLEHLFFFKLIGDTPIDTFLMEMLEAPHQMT

Turning to `CCN(CC)CCNC(=O)c1c(C)[nH]c(/C=C2\C(=O)Nc3ccc(F)cc32)c1C`, the AC50 (in general, the concentration giving half of the maximal activity seen) was 1630 nM (active) in test [1]; 623 nM (active) in test [2]; 621 nM (active) in test [3]; 616 nM (active) in [4]; 826 nM (active) in [5]; 1620 nM (active) in test [6]. In addition, the AC50 was 1460 nM (active) in [7] and 1230 nM (active) in [8]. For `COc1cc(C)c(/C=C/C(C)=C/C=C/C(C)=C/C(=O)O)c(C)c1C`, the results for the AC50 in [9] and in test [11] were 767 nM (active) and 593 nM (active), respectively. The outcome (with THRA (gene 7067) [10]; with THRB (gene 7068); in test [12]) was inactive.

For the compound `NC(=O)n1c(O)c(C(=O)c2cccs2)c2cc(Cl)ccc21`, the compound was classed as inactive (in the test with PGR (gene 5241); in test [13]).

For the compound `CC(C)C[C@H](NC(=O)[C@H](Cc1ccccc1)NC(=O)c1cnccn1)B(O)O`, the result (in the test with PGR (gene 5241); in test [13]) was inactive. With `Cc1ccc(/C=N/n2c(-c3ccccc3)csc2=S)cc1`, the compound was called inactive in [13]. For the compound `COC(=O)C1=C(C)NC(C)=C(C(=O)OCCN2CCN(C(c3ccccc3)c3ccccc3)CC2)C1c1cccc([N+](=O)[O-])c1` (stereo unspecified), the compound was called inactive (in the test with PGR (gene 5241); in test [13]). For the compound `C=C1C(CCl)(CCl)C2(Cl)C(Cl)C(Cl)C1(Cl)C2(Cl)Cl` (stereo unspecified), in the test with PGR (gene 5241), the AC50 was 8970 nM (active). For the compound `CC(C)(C)CC(C)(C)c1ccc(O)c(Cc2ccc(Cl)cc2Cl)c1`, the results for the AC50 (in test [9]; with THRA (gene 7067) [10]; in the test with THRB (gene 7068)) were 2830 nM (active), 12100 nM (active) and 12200 nM (active), respectively. For the same compound, the result in test [11] and in [12] was inactive. `NC(N)=NCc1cccc(I)c1`: in the test with THRA (gene 7067) [14], the result was inactive. For the compound `C[C@]12C=CC(=O)C=C1[C@@H](F)C[C@@H]1[C@@H]2[C@@H](O)C[C@@]2(C)[C@H]1CC[C@]2(O)C(=O)CO`, the outcome in [13] was inactive. For `COC(=O)C1=C(C)NC(C)=C(C(=O)OCC(C)=O)C1c1ccccc1[N+](=O)[O-]` (stereo unspecified), the result in test [13] was inactive.

As to `CCCCCOc1ccc(C2SC(=O)NC2=O)cc1OCC` (stereo unspecified), in the test with THRA (gene 7067) [14], the outcome was inactive. `C#C[C@]1(O)CC[C@H]2[C@@H]3CCc4cc(OC5CCCC5)ccc4[C@H]3CC[C@@]21C`: the compound was called inactive in [13]. The same measure, in the same setting: to `CCC(=C(CC)c1ccc(O)cc1)c1ccc(O)cc1` belongs “inactive”. As for `O=C(Nc1ccc(Cl)c(Cl)c1)C1CC1`, the compound was classed as inactive (with PGR (gene 5241); in [13]). As for `O=C1C(=O)c2ncccc2-c2cccnc21`, the outcome with THRA (gene 7067) [14] was inactive. Still for that read-out and setting: the result for `CC[C@@]1(O)C(=O)OCc2c1cc1n(c2=O)Cc2cc3c(CN(C)C)c(O)ccc3nc2-1` reads “inactive”. Take `COCCOC(=O)C1=C(C)NC(C)=C(C(=O)OC/C=C/c2ccccc2)C1c1cccc([N+](=O)[O-])c1` (stereo unspecified): the compound was classed as inactive in [13]. With `Cc1cc(Nc2ccccc2C(=O)O)ccc1Cl`, the result in the test with THRA (gene 7067) [14] was inactive.

On to `CC(C)=CCC1=C(O)c2ccccc2C(=O)C1=O`, for which the outcome in the test with THRA (gene 7067) [14] was inactive.

As for `CC(C)C[C@H](NC(=O)[C@H](CCc1ccccc1)NC(=O)CN1CCOCC1)C(=O)N[C@@H](Cc1ccccc1)C(=O)N[C@@H](CC(C)C)C(=O)[C@@]1(C)CO1`, in the test with PGR (gene 5241), the compound was classed as inactive. For the compound `CC1(C)[C@@H](O[C@H]2O[C@H](C(=O)O)[C@@H](O)[C@H](O)[C@H]2O[C@@H]2O[C@H](C(=O)O)[C@@H](O)[C@H](O)[C@H]2O)CC[C@]2(C)[C@H]3C(=O)C=C4[C@@H]5C[C@@](C)(C(=O)O)CC[C@]5(C)CC[C@@]4(C)[C@]3(C)CC[C@@H]12`, in test [15], the result was inactive.
